# Inconclusive results are not listed. A call without a number means that no potency is given here. The source made the active and inactive calls. The call rests on the fitted dose curve; in most records, active means well fitted activation curve with a large enough effect in the repeat runs; inconclusive means weak or mixed curves; inactive means no such curve, though single readings can be large or run the other way.
# Test: qHTS assay for small molecules that induce genotoxicity in human embryonic kidney cells expressing luciferase-tagged ATAD5 (AID 651632); further: nearly all actives have a fitted effect of over 15% in size
# Conditions: HEK293T ATAD5-luciferase induction, 16 h; series mostly up to 83.3 µM
# Text: U.S. Tox21 Program National Center for Advancing Translational Sciences [NCATS] NIH Chemical Genomics Center [NCGC] U.S. Environmental Protection Agency [EPA] National Institutes of Environmental Health Sciences [NIEHS] National Toxicology Program [NTP] U.S. Food and Drug Administration [FDA] Tox21 Assay Overview: As cancer cells divide rapidly and during every cell division they need to duplicate their genome by DNA replication. The failure to do so results in the cancer cell death. Based on this concept, many chemotherapeutic agents were developed but have limitations such as low efficacy and severe side effects etc. A new cell based assay was developed to find the compounds that effectively block DNA replication either by directly damaging DNA or by inhibiting other cellular mechanisms. Enhanced Level of Genome Instability Gene 1 (ELG1; human ATAD5) protein levels increase in response to various types of DNA damage. Using a luciferase reporter-gene tagged with ATAD5, a cell-based assay [developed by Kyungjae Myung, NHGRI, NIH] was used to measure the induction of ATAD5 in human embryonic kidney cells (HEK293T). So, increase in luciferase activity can be used to identify the compounds that cause genetic stress.
# Tox21 Assay Protocol Summary: For genotoxicity screening, 2,000 cells in 5 uL/well were dispensed into white, solid-bottom 1536-well plates using a Multidrop Combi (Thermo Scientific) dispenser. Following transfer of 23 nL compound or DMSO vehicle by a pin tool, the plates were incubated 16 hr at 37C and 5% CO2. 5 ul Amplite (AAT Bioquest, Inc.) was then added to each plate and following 30 min incubation at room temperature, luciferase activity was quantified on a ViewLux CCD-based plate reader.
# Potency means the concentration at half of the fitted maximal effect.
row,SMILES,Potency
1,NC(CS)C(=O)O (stereo not given),inactive
2,CCC(C)(C)C1CCC(OC)CC1 (stereo not given),inactive
3,CO[Si](CCCNCCC[Si](OC)(OC)OC)(OC)OC,inactive
4,C=C(C)C(=O)OCCCCCCCCCCCCCCCCCC,inactive
5,CCc1cc(S(=O)(=O)O)c2cc(C(C)C)cccc1-2,inactive
6,Nc1cc(N)cc(C(=O)O)c1,inactive
7,Oc1cc(O)c2c(c1)O[C@H](c1ccc(O)c(O)c1)[C@H](O)C2,inactive
8,CCN1CCN(c2cc3c(cc2F)c(=O)c(C(=O)O)cn3C2CC2)CC1,inactive
9,c1ccc2cnncc2c1,inactive
10,C/C=C1\C(=O)C[C@H]2[C@@H]3CCC4=CC(=O)CC[C@]4(C)[C@H]3CC[C@]12C,inactive
11,CCCCCCCCC=O,inactive
12,CC(=O)c1ccc(C)cc1,inactive
13,CCCCCC[C@@H](CCC)C(=O)O,inactive
14,COc1cc(CCC(C)=O)ccc1O,inactive
15,COc1ccc(N=[N+]([O-])c2ccc(OC)cc2)cc1,136 nM (active)
16,CCCCN(CCO)CCO,inactive
17,CC1(C)SC(C)(C)SC(C)(C)S1,inactive
18,Cc1nc(-c2ccc(OCC(C)C)c(C#N)c2)sc1C(=O)O,150 nM (active)
19,O=C(O)C(O)[C@H](O)[C@@H](O)[C@H](O)[C@H](O)CO (stereo not given in full),inactive
20,CC(C)(C)CC(C)(C)N,inactive

row,SMILES,Potency
1,Nc1[nH]c(=O)ncc1F,inactive
2,CCOC(=O)[C@H](CCc1ccccc1)N[C@@H](C)C(=O)N1CCC[C@H]1C(=O)O,inactive
3,C1CCCCCCCCCCC1,inactive
4,CC(O)CN(CCCN(C)C)CCCN(C)C (stereo not given),inactive
5,C#CC(O)CCCCC (stereo not given),inactive
6,CC(C)(O)c1ccccc1,inactive
7,CC(C)[C@H](N)C(=O)OCCOCn1cnc2c(=O)[nH]c(N)nc21,inactive
8,NCC[C@H](O)C(=O)N[C@@H]1C[C@H](N)[C@@H](O[C@H]2O[C@H](CN)[C@@H](O)[C@H](O)[C@H]2O)[C@H](O)[C@H]1O[C@H]1O[C@H](CO)[C@@H](O)[C@H](N)[C@H]1O,inactive
9,C=C(C)C(=O)NCCC[N+](C)(C)C,inactive
10,CCCCCCCCCCCCCCC,inactive
11,COC(=O)C1=C(C)NC(C)=C(C(=O)OCC(C)=O)C1c1ccccc1[N+](=O)[O-] (stereo not given),inactive
12,C=CC(=O)N1CCOCC1,inactive
13,NS(=O)(=O)c1cc(C2(O)NC(=O)c3ccccc32)ccc1Cl (stereo not given),inactive
14,CC(C)(O)Cc1ccccc1,inactive
15,NC1CCN(c2cccc(Cl)n2)CC1,inactive
16,CC(C)=CC(=O)O,inactive
17,O=C1C(CCS(=O)c2ccccc2)C(=O)N(c2ccccc2)N1c1ccccc1 (stereo not given),inactive
18,CC(C)c1cccc(C(C)C)c1N,inactive
19,CN(C)C(=O)C(CCN1CCC(O)(c2ccc(Cl)cc2)CC1)(c1ccccc1)c1ccccc1,inactive
20,Cc1c(C)n(CCN(C)C)c2ccc(C(=O)OCCN(C)C)cc12,inactive
